Bioassay records deposited in PubChem by National Center for Advancing Translational Sciences (NCATS).
LMNA splice mod – modulators of lamin A splicing | 0.01% of 200,000 active | HeLa LMNA splicing GFP/RFP minigene ratio, 48 h | AID 1487 | Potency, µM (top dose mostly 46.1 µM), inactives show at the highest dose ratio change, negative = inhibition, most hits filed as inhibitors; active = well fitted inhibition curve with a large enough effect in the signal ratio, with a control signal flat, not every such curve was filed as active; inconclusive = small, poorly fitted or top-dose-only effect, or effect the other way, or a change in a side signal; the % refers to the signal ratio; note: % is set by controls: 0 for no effect and ±100 for the full control effect
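Read-out is the ratio of GFP to DsRed2 object intensity, acquired by 488 nm laser-scanning cytometry on HeLa lamin A-EGFP minigene reporter cells. Compound incubation 48 hrs at 37 °C in Opti-MEM with 2% FBS; DMSO 0.5% final.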
HPGD inh – HPGD (human) dehydrogenase inhibition. P15428. Potency, µM, inactives show top-dose activity change, negative = inhibition, hits mostly inhibitors. purified HPGD, NADH fluorescence kinetic, PGE2 substrate. 4.3% of 150,000 active; note: % is set by controls: 0 for no effect and ±100 for the full control effect
Target sequence (P15428 whole entry, looked up): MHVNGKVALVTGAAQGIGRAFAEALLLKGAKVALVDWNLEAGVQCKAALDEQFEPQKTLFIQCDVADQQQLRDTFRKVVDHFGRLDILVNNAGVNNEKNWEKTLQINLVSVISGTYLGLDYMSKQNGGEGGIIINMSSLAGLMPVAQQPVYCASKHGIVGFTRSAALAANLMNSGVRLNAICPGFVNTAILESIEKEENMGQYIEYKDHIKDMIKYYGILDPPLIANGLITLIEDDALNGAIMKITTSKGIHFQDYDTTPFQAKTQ
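NADH formation kinetics: reaction with 30 uM PGE2 and 1 mM NAD+ (final), 20 nM enzyme, Tris-HCl pH 8 with Tween 20, after 15 min compound preincubation at room temperature. Fluorescence change, last versus first of five reads.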
HTT cytoprotect – cytoprotection in Huntington HTT-Q103 PC12 cell model. PC12 HTT-Q103 induced, cytoprotection, ATP luminescence, 40 h. Potency, µM (highest dose often 56.4 µM), for the others: cytoprotection (ATP increase), hits mostly activators. 0.14% of 230,000 active. AID 1471; active = well fitted curve in the direction sought with a large enough effect; inconclusive = small, poorly fitted or top-dose-only effect, or another doubt; inactive = no such curve, though single readings can be large; an effect the other way counts as inactive or inconclusive; note: % of control where 0% means no effect; nearly all actives have a fitted effect of over 45% in size
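Huntington model: PC12 line, ecdysone-inducible HTTQ103 exon1–GFP, tebufenozide 100 nM. Test articles in a dose series. Endpoint luminescence from cellular ATP.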
HttQ103 aggreg – inhibitors of mutant huntingtin aggregate formation in PC12 cells; PC12 HttQ103-GFP aggregates, Acumen cytometry, 40 h; Potency, µM (top dose mostly 46.1 µM), for the others: at the top dose activity change, negative = inhibition, usual class: inhibitors; 1.1% of 220,000 active; active = well fitted curve in the direction sought with a large enough effect; inconclusive = small, poorly fitted or top-dose-only effect, or another doubt; inactive = no such curve, though single readings can be large; an effect the other way counts as inactive or inconclusive; note: % is set by controls: 0 for no effect and ±100 for the full control effect; nearly all actives have a fitted effect of over 60% in size
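Ecdysone-promoter PC12 model expressing HTT exon 1 Q103 fused to GFP, induced by tebufenozide at 100 nM final. Compounds titrated; aggregates sized 1–25 µm scored on a 488 nm laser cytometer.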
KDM4E inh – JMJD2E (human) inhibition; Potency, µM (series often up to 57.1 µM), without a hit: at the highest dose activity change, negative = inhibition, usual class: inhibitors; JMJD2E catalytic domain, FDH-coupled NADH fluorescence (FDH is formaldehyde dehydrogenase); 1.6% of 230,000 active;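 note: 0% = wells with enzyme and -100% = buffer wells without enzyme; nearly all actives have a fitted effect of over 50% in size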
ALDH1A1 inh – inhibitors of human aldehyde dehydrogenase 1A1 | P00352 | Purified ALDH1A1, NADH fluorescence, propionaldehyde substrate | Potency, µM (top dose mostly 75.3 µM), without a hit: top-dose activity, negative = inhibition, usual class: inhibitors | 7.3% of 220,000 active | AID 1030;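 note: plate controls were no enzyme wells and a reference inhibitor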
Target sequence (P00352 whole entry, looked up): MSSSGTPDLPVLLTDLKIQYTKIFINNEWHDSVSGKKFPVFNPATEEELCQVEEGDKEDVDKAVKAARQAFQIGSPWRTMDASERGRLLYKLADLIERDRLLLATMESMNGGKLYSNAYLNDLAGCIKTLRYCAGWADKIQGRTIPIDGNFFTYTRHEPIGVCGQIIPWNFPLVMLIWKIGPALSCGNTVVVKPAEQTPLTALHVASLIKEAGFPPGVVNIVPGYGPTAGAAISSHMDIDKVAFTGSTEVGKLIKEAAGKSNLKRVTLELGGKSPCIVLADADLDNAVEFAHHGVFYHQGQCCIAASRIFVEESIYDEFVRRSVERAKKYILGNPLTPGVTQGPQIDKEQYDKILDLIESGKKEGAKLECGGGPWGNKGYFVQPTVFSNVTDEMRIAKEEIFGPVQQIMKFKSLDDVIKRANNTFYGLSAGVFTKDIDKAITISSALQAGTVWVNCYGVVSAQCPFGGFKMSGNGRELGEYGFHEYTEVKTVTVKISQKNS
Numbers without * were called inactive; ? = inconclusive; / = not tested or not shown; [ ] = remark or other dose. Only some compounds are listed: those with a hit (about 9.2% of all), similar ones and a draw of the others. Unless noted, calls come from the whole dose curve; as a rule, active = well fitted inhibition curve with a large enough effect (not every such curve was filed as active); inconclusive = small, poorly fitted or top-dose-only effect, or another doubt; inactive = no such curve, though single readings can be large or run the other way. Potency is the fitted concentration of half-maximal effect.

SMILES	LMNA splice mod	HPGD inh	HTT cytoprotect	HttQ103 aggreg	KDM4E inh	ALDH1A1 inh
COc1ccc(NC(=S)N(Cc2ccc(Cl)cc2)Cc2ccc(C(=O)O)cc2)cc1Cl	?	/	17%	-9%	-6%	20µM*
CCCn1c2c(c(O)c(C(=O)NC)c1=O)CCCC2	-5%	-17%	-19%[0.074 µM]	-24%	-17%	-11%
CC(C)=CCc1c(O)cc2occ(-c3ccc4c(c3)OCO4)c(=O)c2c1O	/	25µM*	/	/	0%	-8%
CC(C)C1Nc2ccc(C(=O)O)cc2C2C=CCC21 (configuration not stated)	/	/	-11%[10 µM]	-12%[9.22 µM]	4%	?
C=CCn1c(C)cc(C(=O)CSc2nc3ccccc3[nH]2)c1C	-15%	?	-62%	?	8%	-8%
NS(=O)(=O)c1ccc(NC(=O)COC(=O)c2cnc(Cl)c(Cl)c2)cc1	/	/	-2%[10 µM]	0%[9.22 µM]	-1%	20µM*
O=C1NN(c2ccccc2)C(=O)/C1=C\c1cccc(OC(=O)c2cccs2)c1	5%	2.5µM*	-8%	25%	-5%	7.9µM*
Cc1cc(C)cc(NC(=O)C(Cc2ccccc2)N2Cc3ccccc3C2=O)c1 (configuration not stated)	-2%[46 µM]	/	/	/	/	/
COC(=O)c1ccc(CSc2nnc(-c3ccncc3)n2Cc2ccccc2)o1	0%	/	-16%[0.074 µM]	16%	-2%	25µM*
CCN(CC)S(=O)(=O)c1ccc(C(=O)Nc2ccc(Cc3ccncc3)cc2)cc1	/	/	0%[10 µM]	-5%[9.22 µM]	-2%	?
Cc1nnc(NC(=O)CSc2nccn2-c2cccc(Cl)c2)s1	-19%[46 µM]	/	/	/	/	/
O=C(Nc1ccc(N2CCOCC2)c(Cl)c1)c1ccc(Cl)cc1	?	/	-111%	?	-2%	-12%
CCN(CC)c1ccc(NC(=O)c2ccccc2F)cc1S(=O)(=O)Nc1ccccc1OC	-10%	14µM*	-17%[10 µM]	-21%	8%	4.5µM*
COc1ccc(CNC(=O)Cn2nc3c(cc2=O)CCCC3)cc1	-4%[46 µM]	/	/	/	/	/
C[C@@]12C=CC(=O)C=C1CC[C@@H]1C2=CC[C@]2(C)[C@@H]1CC[C@H]2C(=O)CN1CCN(c2cc(N3CCCC3)nc(N3CCCC3)n2)CC1	/	/	-7%[1.9 µM]	/	/	/
COc1ccccc1C1CCN(c2cc(O)ccc2[N+](=O)[O-])CC1	/	/	6%[10 µM]	-3%[9.22 µM]	0%	-2%
NC(=O)NC(=O)COC(=O)[C@H](Cc1ccccc1)NC(=O)c1cccs1	7%[46 µM]	/	-4%[10 µM]	3%	-1%	?
O=c1c2ccccc2nc(N/N=C/c2c(O)ccc3ccccc23)n1O	?	22µM*	-87%[10 µM]	?	11µM*	?
COc1ccc(OC)c(-n2cnc3cc(C(=O)NCCCN4CCOCC4)ccc32)c1	-11%	25µM*	-20%	-13%	7%	-2%
COc1cccc(C(=O)NCC2CCCO2)c1 (configuration not stated)	-6%	8.9µM*	5%	-7%	-3%	1%
COc1ccc(N2C(=O)CC(Sc3ccccc3C(=O)O)C2=O)c([N+](=O)[O-])c1 (configuration not stated)	?	/	-3%[10 µM]	-4%	-8%	1µM*
NC(=O)c1ccsc1NC(=O)C1CCCN1S(=O)(=O)c1ccc(Cl)cc1 (configuration not stated)	-15%	?	-22%[0.074 µM]	14%	-1%	?
COc1ccc(C(=O)NC(CC(=O)O)c2cc([N+](=O)[O-])ccc2Cl)c(SC)c1 (configuration not stated)	19%[9.22 µM]	/	-32%	16%	-8%	8.9µM*
O=C(NCc1ccco1)C1CCN(C(=O)c2cc3sccc3n2Cc2ccc(F)cc2)CC1	?	-14%	-50%	?	4%	4.5µM*
Cc1c(NC(=O)c2ccco2)cccc1-c1nc2cccnc2s1	-3%	-25%	-17%[10 µM]	10µM*	?	?
SMILES	LMNA splice mod	HPGD inh	HTT cytoprotect	HttQ103 aggreg	KDM4E inh	ALDH1A1 inh
Cc1ccc(C(=O)Oc2ccc(-c3nccc(-c4ccccn4)n3)cc2)cc1	-9%	-17%	2%[10 µM]	-8%	11%	9%
O=S(=O)(O)[C@@H](c1ccccc1)[C@@H](O)c1ccccc1	/	/	-6%[10 µM]	/	/	/
CCCCNC(=O)c1cc2c(-c3ccc(Cl)cc3)nn(C)c2s1	0%	?	-17%	-11%	?	?
O=C(CSc1nc2ccccc2c2ccccc12)c1ccccc1	/	-20%	-2%[10 µM]	/	/	-12%[13.5 µM]
CCN1C(=O)C(O)(CC(=O)c2ccc(-n3cccc3)cc2)c2ccccc21 (configuration not stated)	-7%	-12%	5%[10 µM]	6%	5%	-11%
CCc1nnc(NC(=O)CSc2nc(C)cc(C)c2C#N)s1	-18%[46 µM]	/	/	12%	?	?
CCNC(=O)c1c(N)sc2c1CCCCC2	5%	28µM*	-17%	1%	?	28µM*
NNC(=O)c1ccc(CSc2nc3ccccc3s2)cc1	?	/	-18%	?	?	3.5µM*
Cc1ccccc1OCCC(=O)Nc1cccc(S(=O)(=O)Nc2ccccc2Cl)c1	?	-4%	-5%[10 µM]	12%	4%	3%
COc1cccc(-n2c(=O)c3cc(OC)c(OC)cc3n(CC(=O)Nc3cc(C)[nH]n3)c2=O)c1	-6%	?	-27%[10 µM]	24%	?	?
O=C(Nc1ccc(C(=O)N2CCOCC2)cc1)c1cccc([N+](=O)[O-])c1	/	/	-2%	9%	-3%	5%
CCOc1ccccc1N1CCN(C(=O)c2cc3c(s2)CCC3)CC1	3%	0%	-2%	-10%	-11%	-1%
O=C(CNCc1cccs1)Nc1ccc(N2CCCCCC2)cc1	?	/	-37%	1%	?	22µM*
Cc1ccc([N+](=O)[O-])cc1N/C=C/C(=O)c1ccco1	?	-24%	-79%	-7%	6%	22µM*
COC(=O)[C@@H]1C[C@@]1(C)[C@@H](NC(=O)OCc1ccccc1)c1ccccc1	/	-15%	-18%	/	3%	?
Cc1onc(-c2ccccc2Cl)c1C(=O)Nc1nnc(-c2ccc(Br)cc2)s1	?	?	-5%[10 µM]	?	?	?
N#C/C(=C/c1ccc(Sc2nc3ccccc3[nH]2)o1)c1cccc(F)c1	?	?	1%	?	4%	?
O=Cc1cnc(N2CCN(Cc3ccccc3)CC2)s1	/	/	-27%	32%[9.22 µM]	-7%	0.79µM*
Cc1ccc(C)c(N2CCN(c3ncnc4c3cnn4-c3ccccc3)CC2)c1	0%	?	0%	?	-7%	?
CCCOc1ccc(-c2cccc(NS(=O)(=O)c3cc(OC)ccc3OC)c2)nn1	11%[46 µM]	/	/	/	/	/
COc1ccc(O)c(/C=N/NC(=O)c2cc(=O)[nH]c3ccccc23)c1	/	/	4%[10 µM]	-3%[9.22 µM]	7.1µM*	/
COc1ccccc1-n1cnnc1SCC(=O)Nc1cccnc1Cl	?	/	-28%	-1%	-3%	25µM*
O=C(Nc1ccc(Cl)c([N+](=O)[O-])c1)C(NCCCO)c1ccccc1 (configuration not stated)	1%	-3%	18%[10 µM]	16%	4%	0.71µM*
COc1ccc(-n2c(SCCC#N)nnc2-c2cc(Cl)ccc2OC)cc1Cl	?	20µM*	-78%	11%	-21%	1%
OCc1ccccc1N=c1ssnc1Cl	11%	6.3µM*	-10%	13%	-11%	0.89µM*
C=CCC(O)(/C=C/c1ccccc1)c1ccccc1 (configuration not stated)	/	-12%	-16%	/	4%	-1%
O=C1CCc2cc(S(=O)(=O)NCc3ccccc3Cl)cc3c2N1CC3	-29%[46 µM]	/	/	/	/	/
Cc1c(-c2ncn[nH]2)sc(C#N)c1-c1ccccc1	-2%[9.22 µM]	/	-19%	-13%	-12%	25µM*
CC(C)CN1C(=O)CC(Sc2ccccc2C(=O)O)C1=O (configuration not stated)	-1%	-4%	-2%	26%	3%	18µM*
